Data reported in PubChem BioAssay AID2229 (National Center for Advancing Translational Sciences (NCATS), 2010).
Calls of active or inactive are those of the source.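 Rule for the calls: active = a thermal shift above zero, meaning the compound raised the protein's melting temperature; inactive = the rest.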

Each compound was assayed against Luciferin 4-monooxygenase (Photinus pyralis) (UniProt P08659) (assay: Thermal Shift Assay for Inhibitors of FLuc (Firefly Luciferase, Photinus pyralis) in Absence of ATP). Conditions: purified FLuc, SYPRO Orange thermal shift, no ATP; at 200 µM; active compounds read high.
Luciferin 4-monooxygenase (Photinus pyralis), sequence (P08659 whole entry, looked up): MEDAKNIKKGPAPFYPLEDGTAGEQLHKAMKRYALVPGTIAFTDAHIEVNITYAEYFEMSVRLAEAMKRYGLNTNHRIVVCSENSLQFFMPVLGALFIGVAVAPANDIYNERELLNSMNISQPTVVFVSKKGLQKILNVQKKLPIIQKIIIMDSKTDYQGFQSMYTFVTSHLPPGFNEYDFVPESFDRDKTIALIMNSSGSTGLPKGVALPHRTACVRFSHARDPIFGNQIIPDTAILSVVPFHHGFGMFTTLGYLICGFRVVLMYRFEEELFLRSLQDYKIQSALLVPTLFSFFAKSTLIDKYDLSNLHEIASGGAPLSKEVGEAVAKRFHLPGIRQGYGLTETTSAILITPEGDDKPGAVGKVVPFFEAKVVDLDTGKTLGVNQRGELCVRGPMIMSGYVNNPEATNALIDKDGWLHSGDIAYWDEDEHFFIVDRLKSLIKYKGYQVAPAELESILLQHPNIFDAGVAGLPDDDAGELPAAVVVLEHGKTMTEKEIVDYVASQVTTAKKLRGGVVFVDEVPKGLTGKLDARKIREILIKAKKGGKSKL
Description: Firefly (Photinus pyralis) luciferase (FLuc) is widely used as a reporter in biological assays. […] In order to determine if FLuc thermal stabilization parallels inhibitor potency, a fluorescence-based thermal denaturation assay was developed in this present study. An environmentally sensitive fluorescence dye, SYPRO Orange (Invitrogen, presently Life Technologies) was utilized to monitor the fluorescence change as a function of temperature. The dye preferentially binds to the hydrophobic regions of the protein, and its high signal-to-noise ratio, large Stokes shift and high excitation wavelength make it ideal for thermal shift application. In this assay, the melting temperature (Tm) (the inflection point of the protein melt transition) was assessed for each sample tested. Differences in the Tm between controls and compound-containing samples were determined (the thermal shift or delta Tm), and compounds were ranked by the degree of their thermal shift at the top concentration (200 uM). […] FLuc catalyzes light production in bioluminescent organisms. The reaction requires luciferin, ATP and O2 as substrate, and it includes the formation of a luciferyl-AMP intermediate and the subsequent production of light, AMP, oxyluciferin and CO2. In this study, PTC124 and analogues were evaluated for their potential to stabilize FLuc in the absence and presence of ATP. This particular BioAssay is in the absence of ATP. See related BioAssay "Thermal Shift Assay for Inhibitors of FLuc (Firefly Luciferase, Photinus pyralis) in the Presence of ATP" See [6] for more details on this assay and related studies. Welch, et al. PTC124 targets genetic disorders caused by nonsense mutations. Nature 447 (2007) 87-91. D.S. Auld, N. Thorne, W.F. Maguire, and J. Inglese, Mechanism of PTC124 activity in cell-based luciferase assays of nonsense codon suppression. […]
Assay Protocol: 1.8 uM FLuc was tested in Tris-acetate buffer (pH 7.6) or phosphate buffer saline (pH 7.4). […] Fluorescence intensity changes (Ex 490/Em 575 nm) were monitored with a charge-coupled device (CCD) camera. […]

Thermal shift (delta Tm), active:
NC(=O)c1cccc(-c2noc(-c3ccccc3F)n2)c1 2.84 °C
O=C(O)c1ccc(-c2noc(-c3ccccc3F)n2)cc1 5.87 °C
Nc1ncnc2c1ncn2[C@@H]1O[C@H](COP(=O)(O)OC(=O)c2cccc(-c3noc(-c4ccccc4F)n3)c2)[C@@H](O)[C@H]1O 28.3 °C
